“And” between values parts separate entries of the source, which are not always exact repeats. Identical values can stand only once. The campaign covered roughly 5,500 compounds. About 2,000 (36%) were called active. Another 18% or so got no clear call; they are omitted. Cut-off read from the data, not from the text of the source: active = normalized growth mostly below about 0.91 (no sharp cut-off); inconclusive = no clear call, values can overlap the other calls; inactive = mostly above about 0.92. This is one part of the list.
Test: chemical genetic growth profiling, strain panel (AID 1159580);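 note: tested at 20 µM; growth read once vehicle control cultures reached saturation at 30 °C; 1 = growth at the plate median or of vehicle wells; lower values mean less growth of the strain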
Details: S. cerevisiae deletion strains, growth OD

Measured: normalized growth

O=C(O)C(O)C(O)C(=O)O (configuration not stated)
inactive: locus YAL013W, strain DEP1, active compounds read low 0.974 | locus YAL021C, strain ccr4, active compounds read low 1 | locus YAL026C, strain drs2, active compounds read low 0.999 | locus YAL030W, strain snc1, active compounds read low 1 | locus YBL061C, strain skt5, active compounds read low 0.989 | locus YBR009C, strain hhf1, active compounds read low 0.99 | locus YBR021W, strain FUR4, active compounds read low 1.02 | locus YBR023C, strain chs3, active compounds read low 0.989 | locus YBR171W, strain sec66, active compounds read low 0.986 | locus YBR229C, strain ROT2, active compounds read low 0.952 | locus YBR231C, strain swc5, active compounds read low 0.996 | locus YBR279W, strain paf1, active compounds read low 0.985 | locus YCL011C, strain gbp2, active compounds read low 0.988 | locus YCL016C, strain dcc1, active compounds read low 0.994 | locus YCL029C, strain bik1, active compounds read low 0.985 | locus YCL061C, strain MRC1, active compounds read low 0.997 | locus YCL069W, strain vba3, active compounds read low 0.982 | locus YCR088W, strain abp1, active compounds read low 0.992 | locus YDL005C, strain med2, active compounds read low 0.984 | locus YDL035C, strain GPR1, active compounds read low 0.996 | locus YDL040C, strain nat1, active compounds read low 1.01 | locus YDL074C, strain BRE1, active compounds read low 0.976 | locus YDL101C, strain DUN1, active compounds read low 0.958 | locus YDL134C, strain PPH21, active compounds read low 0.986 | locus YDL185W, strain tfp1, active compounds read low 0.966 | locus YDL192W, strain arf1, active compounds read low 0.985 | locus YDR001C, strain nth1, active compounds read low 0.996 | locus YDR069C, strain doa4, active compounds read low 0.99 | locus YDR101C, strain arx1, active compounds read low 0.994 | locus YDR137W, strain rgp1, active compounds read low 0.984 | locus YDR150W, strain NUM1, active compounds read low 0.979 | locus YDR159W, strain sac3, active compounds read low 0.975 | locus YDR162C, strain NBP2, active compounds read low 0.95 | locus YDR195W, strain ref2 0.978 | locus YDR297W, strain sur2, active compounds read low 0.99 | locus YDR318W, strain mcm21, active compounds read low 0.999 | locus YDR334W, strain swr1, active compounds read low 0.992 | locus YDR335W, strain msn5, active compounds read low 0.992 | locus YDR388W, active compounds read low 0.99 | locus YDR392W, strain spt3, active compounds read low 1 | locus YDR502C, strain sam2, active compounds read low 0.991 | locus YEL003W, strain gim4, active compounds read low 0.998 | locus YEL037C, strain rad23, active compounds read low 1 | locus YEL061C, strain CIN8 (second series), active compounds read low 1 | locus YEL061C, strain CIN8, active compounds read low 0.984 | locus YER015W, strain faa2, active compounds read low 0.992 | locus YER016W, strain bim1, active compounds read low 1 | locus YER110C, active compounds read low 0.982 | locus YER111C, strain swi4, active compounds read low 0.988 | locus YER155C, strain BEM2 (second series), active compounds read low 0.991 | locus YER155C, strain BEM2, active compounds read low 0.992 | locus YER167W, strain BCK2, active compounds read low 0.989 | locus YFR010W, strain ubp6, active compounds read low 1 | locus YGL078C, strain dbp3, active compounds read low 0.99 | locus YGL086W, strain mad1, active compounds read low 1 | locus YGL167C, strain pmr1, active compounds read low 1.02 | locus YGL173C, strain kem1, active compounds read low 0.974 | locus YGL227W, strain vid30, active compounds read low 0.997 | locus YGL240W, strain doc1, active compounds read low 0.991 | locus YGL248W, strain PDE1, active compounds read low 0.98 | locus YGL253W, strain hxk2, active compounds read low 0.994 | locus YGR078C, strain PAC10, active compounds read low 0.99 | locus YGR135W, strain pre9, active compounds read low 0.978 | locus YGR229C, strain SMI1, active compounds read low 0.995 | locus YGR252W, strain gcn5, active compounds read low 1.03 | locus YHR013C, strain ard1, active compounds read low 0.987 | locus YHR027C, strain rpn1, active compounds read low 0.987 | locus YHR030C, strain SLT2, active compounds read low 0.997 and 0.963 | locus YHR079C, strain IRE1 (second series), active compounds read low 0.996 | locus YHR079C, strain IRE1, active compounds read low 0.976 | locus YHR094C, strain hxt1, active compounds read low 0.987 | locus YHR129C, strain ARP1, active compounds read low 0.993 | locus YHR142W, strain chs7, active compounds read low 0.983 | locus YHR200W, strain rpn10, active compounds read low 0.99 | locus YIL066C, strain RNR3, active compounds read low 0.996 | locus YIL073C, strain SPO22, active compounds read low 1.01 | locus YIL125W, strain kgd1, active compounds read low 0.995 | locus YIR030C, strain dcg1, active compounds read low 0.989 | locus YJL092W, strain hpr5, active compounds read low 1 | locus YJL095W, strain BCK1 (second series), active compounds read low 1 | locus YJL095W, strain BCK1, active compounds read low 1 and 0.963 | locus YJL115W, strain asf1, active compounds read low 0.997 | locus YJL129C, strain trk1, active compounds read low 0.98 | locus YJL134W, strain LCB3, active compounds read low 0.982 | locus YJL154C, strain vps35, active compounds read low 0.988 | locus YJL164C, strain tpk1, active compounds read low 1.01 | locus YJL166W, strain qcr8, active compounds read low 0.989 | locus YJL168C, strain set2, active compounds read low 0.996 | locus YJL187C, strain SWE1 (second series), active compounds read low 0.98 | locus YJL187C, strain SWE1, active compounds read low 1 | locus YJR043C, strain POL32, active compounds read low 1.03 | locus YJR066W, strain TOR1, active compounds read low 0.943
